Shown are actives, neighbours in structure and some others; about 21% of the full set was active somewhere.
Shiga toxin inh = inhibitors of Shiga toxin in Vero cells; 9.2% of 290,000 active; Vero cells, Shiga toxin protein synthesis inhibition reporter; inhibition, % at 38.7 µM; in the data active = inhibition mostly above about 28%, no sharp cut-off; inactive = mostly below about 43%
Giardia FBPA inh = blocks Giardia fructose-bisphosphate aldolase activity | A8B2U2 | purified Giardia FBPA | Potency, µM (titrated, usually from 59.6 µM), most hits filed as inhibitors | 0.71% of 290,000 active | AID 2451; note: nearly all actives have a fitted effect of over 55% in size
Target sequence (A8B2U2 whole entry, looked up): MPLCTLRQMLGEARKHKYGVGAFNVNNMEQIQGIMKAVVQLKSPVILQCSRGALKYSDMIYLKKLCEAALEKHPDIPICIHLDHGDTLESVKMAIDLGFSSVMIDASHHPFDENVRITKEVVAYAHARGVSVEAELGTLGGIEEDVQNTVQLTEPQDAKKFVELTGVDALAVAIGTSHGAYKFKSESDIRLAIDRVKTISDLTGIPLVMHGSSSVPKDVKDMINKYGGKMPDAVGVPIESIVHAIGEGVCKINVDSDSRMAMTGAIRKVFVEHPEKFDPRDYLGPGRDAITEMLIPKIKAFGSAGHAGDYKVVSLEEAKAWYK
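40 nM FBPA preincubated 10 min at RT with compound (up to 57.5 uM final), then substrate plus GAPDH/TPI/NAD/arsenate coupling and diaphorase/resazurin added. Fluorescence read after 20 min at RT, 525/598 nm.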
NS1 function inh = influenza NS1 inhibition; Potency, µM (doses to about 46.1 µM); 0.4% of 270,000 active; calls by dose curve; note: actives are rising curves; nearly all actives have a fitted effect of over 50% in size
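A cell-based growth assay was used: compounds that relieve NS1-induced slow growth of budding yeast raise OD600. Assay medium was yeast nitrogen base with ammonium sulphate and -URA supplement, pH 6.0, with 2% galactose.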
Cycloheximide cs = affects cycloheximide protein synthesis inhibition readout, counter-screen; 12% of 300,000 active; AID 2314; max response, %; cell reporter, cycloheximide protein synthesis inhibition counterscreen; in the data active = max response mostly above about 13%, no sharp cut-off; inactive = mostly below about 14%; note: read at 38.3 µM for the half of the compounds with a filed dose
Pf growth 48h = P. falciparum growth inhibition at 48 hours (one generation); P. falciparum luciferase growth in erythrocytes, 48 h; Potency, µM (highest dose often 28.7 µM), hits mostly inhibitors; 5.9% of 310,000 active; AID 504832
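Read-out is firefly luciferase luminescence from an integrated reporter in P. falciparum, so falling signal marks reduced parasite growth. Infected erythrocytes were at 2% hematocrit and 0.1% parasitemia (final) in Albumax-supplemented RPMI 1640.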
Pf growth 96h = P. falciparum growth inhibition at 96 hour, primary screen for plastid delayed-death inhibitors. P. falciparum luciferase reporter growth, 96 h. Potency, µM (titrated, usually from 28.7 µM), most hits filed as inhibitors. 6.9% of 320,000 active
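Luminescence readout: decreased luciferase signal marks inhibited growth of reporter-expressing P. falciparum in infected red cells (2% hematocrit, 0.05% parasitemia final), exposed to compound two generations (96 h, 37 C, 5% CO2).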
Hits are given with their value; [ ] = another dose, or the depositor's remark. Unless noted, calls come from the whole dose curve; as a rule, active = well fitted curve in the direction sought with a large enough effect; inconclusive = small, poorly fitted or top-dose-only effect, or another doubt; inactive = no such curve, though single readings can be large; an effect the other way counts as inactive or inconclusive.

For O=C1CC2(CCN(C(=O)C3CC(=O)N(c4ccccc4)C3)CC2)Oc2ccccc21 (stereo not given) the results were Pf growth 48h inconclusive and Pf growth 96h 9.28µM.
Screening Cc1csc(NC(=O)CSc2nc(=O)n(CCN(C)C)c3c2CCCC3)n1 returned Pf growth 48h inconclusive and Pf growth 96h inactive.
O=C(c1cc(C(F)(F)F)cc(C(F)(F)F)c1)N1CCC2(CCCN(c3ccccc3)C2)CC1 was read as Giardia FBPA inh inactive.
`CCOC(=O)N/N=C\c1ccc(OC/C=C/c2ccccc2)c(OC)c1` gave Shiga toxin inh inactive, NS1 function inh inactive, Cycloheximide cs inactive, Pf growth 48h 1.85µM and Pf growth 96h inactive.
Cc1cc(N2CCCC2)ccc1NC(=O)CN1C(=O)NC2(CCCCC2)C1=O was read as Pf growth 48h inactive and Pf growth 96h inactive.
CCS(=O)(=O)N1Cc2ccccc2CC1C(=O)NCCc1ccccc1 (stereo not given) was read as Shiga toxin inh inactive, Giardia FBPA inh inactive, NS1 function inh inactive, Cycloheximide cs 19.0, Pf growth 48h inactive and Pf growth 96h inactive.
CCOc1ccccc1OCCOc1ccc(F)cc1 was read as Shiga toxin inh inactive, Giardia FBPA inh inactive, NS1 function inh inactive, Cycloheximide cs inactive, Pf growth 48h inactive and Pf growth 96h inactive.
Screening Cc1ccc(S(=O)(=O)N2CCN(C(=O)C3CCCC3)CC2)cc1C returned Shiga toxin inh inactive, Giardia FBPA inh inactive, NS1 function inh inactive, Cycloheximide cs inactive, Pf growth 48h inactive and Pf growth 96h inactive.
COc1cc(Nc2cc(C)nc3nc(C)nn23)cc(OC)c1OC was read as Shiga toxin inh inactive, Giardia FBPA inh inactive, NS1 function inh inactive, Cycloheximide cs inactive, Pf growth 48h 9.28µM and Pf growth 96h inactive.
COc1cc(O)c(C(CC(=O)N2CCOCC2)c2ccc(N(C)C)cc2)c(OC)c1 (stereo not given) was read as Shiga toxin inh inactive, Giardia FBPA inh inactive, NS1 function inh inactive, Cycloheximide cs inactive, Pf growth 48h inconclusive and Pf growth 96h inactive.
Screening c1ccc2c(Cn3nnc4ccccc43)cccc2c1 returned Shiga toxin inh inactive, Giardia FBPA inh inactive, NS1 function inh inactive, Cycloheximide cs inactive and Pf growth 48h inactive.
`CCCOC(=O)C1=C(C)NC2=C(C(=O)CCC2)C1c1cc(OC)ccc1OC` (stereo not given) gave Shiga toxin inh inactive, Giardia FBPA inh inactive, NS1 function inh inactive, Cycloheximide cs inactive, Pf growth 48h inactive and Pf growth 96h inactive.
For O=[N+]([O-])c1ccc(-c2csc(N/N=C/c3cccnc3)n2)cc1 the results were Shiga toxin inh inactive, Giardia FBPA inh inactive, NS1 function inh inactive, Cycloheximide cs inactive, Pf growth 48h inactive and Pf growth 96h inactive.
For Cc1oc2c(C)c3oc(=O)c(CCC(=O)O)c(C)c3cc2c1-c1ccccc1 the results were Shiga toxin inh inactive, Giardia FBPA inh inactive, NS1 function inh inactive, Cycloheximide cs inactive and Pf growth 96h inactive.
Cc1cc(C)c2nc(N3CCC(C(=O)NCCCN4CCCC4=O)CC3)sc2c1 was read as Shiga toxin inh inactive, Giardia FBPA inh inactive, NS1 function inh inactive, Cycloheximide cs inactive, Pf growth 48h inactive and Pf growth 96h inactive.
Screening O=C(CCC(=O)Nc1ccc(F)cc1)N/N=C/c1cccnc1 returned Shiga toxin inh inactive, Giardia FBPA inh inactive, NS1 function inh inactive, Cycloheximide cs inactive, Pf growth 48h inactive and Pf growth 96h inactive.
For COCCNC(=O)c1nc2ccccc2s1 the results were Shiga toxin inh 44, Giardia FBPA inh inactive, NS1 function inh inactive, Cycloheximide cs inactive, Pf growth 48h inactive and Pf growth 96h inactive.
Cc1cc(N/N=C/c2ccccc2[N+](=O)[O-])nc(-n2nc(C)cc2C)n1 was read as Shiga toxin inh inactive, Giardia FBPA inh inactive, NS1 function inh inactive, Cycloheximide cs inactive, Pf growth 48h 0.93µM and Pf growth 96h 0.66µM.
For O=C(O)c1ccccc1-c1ccccc1C(=O)Nc1ccc2c(c1)Cc1ccccc1-2 the results were NS1 function inh inactive.
`Clc1ccc(OCCn2cnc3ccccc32)cc1` gave Shiga toxin inh inactive, Giardia FBPA inh inactive, NS1 function inh inactive, Cycloheximide cs inactive and Pf growth 48h inconclusive.
`CCOC(=O)C1CCN(c2c(Nc3ccc4c(c3)OCCO4)c(=O)c2=O)CC1` gave Shiga toxin inh 88, Giardia FBPA inh inactive, NS1 function inh inactive, Cycloheximide cs 60, Pf growth 48h inactive and Pf growth 96h inactive.
Screening Cc1ccc(S(=O)(=O)N2CCCCC2)cc1NC(=O)Cc1c[nH]c2ccccc12 returned Shiga toxin inh inactive, Giardia FBPA inh inactive, NS1 function inh inactive, Cycloheximide cs inactive, Pf growth 48h inconclusive and Pf growth 96h 5.2µM.
Screening C=CCn1cccc(C(=O)Nc2ccc(OC)c(Cl)c2)c1=O returned Shiga toxin inh 54.1, Giardia FBPA inh inactive, NS1 function inh inactive, Cycloheximide cs 24.1, Pf growth 48h inactive and Pf growth 96h inactive.
`CCOC(=O)c1cc(-c2ccccc2)sc1NC(=O)C(C)OC(=O)c1cccnc1Cl` (stereo not given) gave Shiga toxin inh inactive, Giardia FBPA inh inactive, NS1 function inh inactive, Cycloheximide cs inactive, Pf growth 48h inactive and Pf growth 96h 9.3µM.
`COc1ccccc1NC(=O)CC1CCCC1` gave Shiga toxin inh inactive, Giardia FBPA inh inactive, NS1 function inh inactive, Cycloheximide cs inactive, Pf growth 48h inactive and Pf growth 96h inactive.
Screening NC(=O)c1ccc(NC(=O)COC(=O)c2ccc3c(c2)OCO3)cc1 returned Pf growth 48h inconclusive and Pf growth 96h inactive.
CCOC(=O)N1CCN(c2ccc3nnnn3n2)CC1 was read as Shiga toxin inh inactive, Giardia FBPA inh inactive, NS1 function inh inactive, Cycloheximide cs inactive and Pf growth 96h 2.1µM.
Screening O=C(COc1ccccc1F)N/N=C1\CCCc2ccccc21 returned Shiga toxin inh 78.6, Giardia FBPA inh inactive, NS1 function inh inactive, Cycloheximide cs 34.6, Pf growth 48h inactive and Pf growth 96h inactive.
